The supplement of paper PMC11732987, “Enantioselective OTUD7B fragment discovery through chemoproteomics screening and high-throughput optimisation” (Communications Chemistry, 2025)

Key:
Test in all cases: log2 ratio of Biotin-Ahx-Ub-VS probe labelling (fragment/DMSO); higher = less target engagement (more negative = stronger competition), active = hit call of the paper (q ≤ 0.05, log2 ratio ≤ -1)
Conditions in all cases: compound concentration: 200 uM; treatment time: 3 h
USP34 = USP34 (UniProt Q70CQ2)
Sequence of USP34 (Q70CQ2 whole entry, the tested form may be a part): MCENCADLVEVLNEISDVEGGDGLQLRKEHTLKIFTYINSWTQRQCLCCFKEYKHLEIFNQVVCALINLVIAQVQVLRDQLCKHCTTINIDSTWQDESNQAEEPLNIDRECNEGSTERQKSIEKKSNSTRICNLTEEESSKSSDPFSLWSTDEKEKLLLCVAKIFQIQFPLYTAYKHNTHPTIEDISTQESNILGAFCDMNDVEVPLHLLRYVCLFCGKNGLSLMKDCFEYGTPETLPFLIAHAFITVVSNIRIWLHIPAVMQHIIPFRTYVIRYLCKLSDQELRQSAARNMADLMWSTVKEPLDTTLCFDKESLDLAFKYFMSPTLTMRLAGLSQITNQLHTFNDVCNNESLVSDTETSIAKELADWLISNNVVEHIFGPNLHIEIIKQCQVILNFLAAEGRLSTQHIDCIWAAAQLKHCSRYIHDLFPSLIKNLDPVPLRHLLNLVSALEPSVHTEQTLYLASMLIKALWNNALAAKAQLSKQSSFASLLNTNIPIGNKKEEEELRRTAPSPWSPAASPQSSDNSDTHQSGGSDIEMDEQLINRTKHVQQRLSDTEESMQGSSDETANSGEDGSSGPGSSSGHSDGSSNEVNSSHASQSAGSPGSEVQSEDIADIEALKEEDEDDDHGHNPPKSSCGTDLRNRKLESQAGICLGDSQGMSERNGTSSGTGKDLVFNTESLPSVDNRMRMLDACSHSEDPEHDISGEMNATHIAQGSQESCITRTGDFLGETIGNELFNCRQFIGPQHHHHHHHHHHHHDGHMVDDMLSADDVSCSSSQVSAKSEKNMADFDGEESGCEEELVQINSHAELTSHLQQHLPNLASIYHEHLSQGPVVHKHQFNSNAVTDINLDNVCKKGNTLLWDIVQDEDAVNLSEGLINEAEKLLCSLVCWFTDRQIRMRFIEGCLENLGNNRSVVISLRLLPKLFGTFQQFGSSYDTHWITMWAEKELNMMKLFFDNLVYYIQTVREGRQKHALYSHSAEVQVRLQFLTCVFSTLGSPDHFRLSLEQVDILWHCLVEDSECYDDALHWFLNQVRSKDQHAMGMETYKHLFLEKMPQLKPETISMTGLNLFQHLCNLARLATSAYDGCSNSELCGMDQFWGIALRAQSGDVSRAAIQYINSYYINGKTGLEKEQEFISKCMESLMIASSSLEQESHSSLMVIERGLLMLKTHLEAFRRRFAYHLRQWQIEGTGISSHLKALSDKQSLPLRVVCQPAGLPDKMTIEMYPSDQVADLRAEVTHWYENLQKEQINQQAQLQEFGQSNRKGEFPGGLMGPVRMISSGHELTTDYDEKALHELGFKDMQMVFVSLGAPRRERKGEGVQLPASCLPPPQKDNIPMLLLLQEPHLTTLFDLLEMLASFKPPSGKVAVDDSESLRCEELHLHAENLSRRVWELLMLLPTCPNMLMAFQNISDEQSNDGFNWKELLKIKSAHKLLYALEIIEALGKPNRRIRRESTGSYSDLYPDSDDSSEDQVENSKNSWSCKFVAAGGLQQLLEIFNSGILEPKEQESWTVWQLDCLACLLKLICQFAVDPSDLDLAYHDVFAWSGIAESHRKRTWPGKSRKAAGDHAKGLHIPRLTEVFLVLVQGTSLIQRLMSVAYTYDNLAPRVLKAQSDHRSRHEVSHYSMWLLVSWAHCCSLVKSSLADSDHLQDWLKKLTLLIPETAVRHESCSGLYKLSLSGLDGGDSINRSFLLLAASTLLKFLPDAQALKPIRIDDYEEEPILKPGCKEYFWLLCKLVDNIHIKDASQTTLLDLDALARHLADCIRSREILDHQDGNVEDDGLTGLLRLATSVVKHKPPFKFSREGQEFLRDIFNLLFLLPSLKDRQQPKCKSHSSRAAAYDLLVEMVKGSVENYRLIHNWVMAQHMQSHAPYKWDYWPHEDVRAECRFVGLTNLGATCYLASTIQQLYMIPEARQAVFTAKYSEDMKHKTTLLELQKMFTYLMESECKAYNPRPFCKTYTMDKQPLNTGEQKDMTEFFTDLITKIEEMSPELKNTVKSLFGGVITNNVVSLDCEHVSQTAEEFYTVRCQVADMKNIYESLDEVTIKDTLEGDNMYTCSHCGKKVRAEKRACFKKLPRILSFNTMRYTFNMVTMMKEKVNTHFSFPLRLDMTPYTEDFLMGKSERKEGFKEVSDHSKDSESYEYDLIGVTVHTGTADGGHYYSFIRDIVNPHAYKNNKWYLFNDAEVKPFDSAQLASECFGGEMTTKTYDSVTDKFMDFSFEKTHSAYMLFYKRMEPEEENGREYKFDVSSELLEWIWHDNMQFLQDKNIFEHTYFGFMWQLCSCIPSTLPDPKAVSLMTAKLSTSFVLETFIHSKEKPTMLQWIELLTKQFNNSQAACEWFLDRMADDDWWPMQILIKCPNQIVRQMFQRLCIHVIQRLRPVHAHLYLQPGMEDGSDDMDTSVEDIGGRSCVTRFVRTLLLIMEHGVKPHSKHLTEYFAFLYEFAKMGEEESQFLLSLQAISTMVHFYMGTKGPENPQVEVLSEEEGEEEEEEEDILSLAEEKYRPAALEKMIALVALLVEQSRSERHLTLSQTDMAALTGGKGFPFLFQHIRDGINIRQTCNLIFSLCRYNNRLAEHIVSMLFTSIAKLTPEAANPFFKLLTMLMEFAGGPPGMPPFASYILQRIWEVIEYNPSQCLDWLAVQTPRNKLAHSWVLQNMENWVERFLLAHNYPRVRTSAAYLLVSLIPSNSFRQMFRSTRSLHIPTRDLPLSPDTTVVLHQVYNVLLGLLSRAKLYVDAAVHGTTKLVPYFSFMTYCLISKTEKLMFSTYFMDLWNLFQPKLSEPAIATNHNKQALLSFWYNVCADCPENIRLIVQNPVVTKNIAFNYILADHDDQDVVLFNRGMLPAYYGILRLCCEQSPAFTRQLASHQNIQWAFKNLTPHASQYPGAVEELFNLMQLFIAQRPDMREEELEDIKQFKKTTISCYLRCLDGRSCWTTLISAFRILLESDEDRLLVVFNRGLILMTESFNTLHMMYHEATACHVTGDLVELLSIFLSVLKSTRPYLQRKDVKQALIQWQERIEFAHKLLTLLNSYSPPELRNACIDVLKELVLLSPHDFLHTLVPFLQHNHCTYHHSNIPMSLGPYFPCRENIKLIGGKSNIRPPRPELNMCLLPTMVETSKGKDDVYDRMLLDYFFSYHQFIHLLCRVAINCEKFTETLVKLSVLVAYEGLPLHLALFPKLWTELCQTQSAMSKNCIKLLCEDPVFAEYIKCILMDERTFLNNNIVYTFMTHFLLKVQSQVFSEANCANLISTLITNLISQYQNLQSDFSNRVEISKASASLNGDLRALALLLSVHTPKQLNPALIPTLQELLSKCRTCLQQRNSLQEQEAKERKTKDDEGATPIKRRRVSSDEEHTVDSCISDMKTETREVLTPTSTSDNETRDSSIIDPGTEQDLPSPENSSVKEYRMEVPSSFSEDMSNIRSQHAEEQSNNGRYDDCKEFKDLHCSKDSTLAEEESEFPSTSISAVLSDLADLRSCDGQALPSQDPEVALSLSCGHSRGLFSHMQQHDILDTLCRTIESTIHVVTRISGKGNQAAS
Method in brief: (§1)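 Labelling with Biotin-Ahx-Ub-VS (0.5 µM final, 1 h) followed a 3 h triplicate treatment of HEK293T lysate (495 µg per sample, Tris/CHAPS/IGEPAL buffer with protease inhibitors) with fragment at 200 µM or vehicle. Labelled DUBs were NeutrAvidin-enriched, digested with LysC and trypsin, and run by diaPASEF LC-MS/MS. The values, average log2 fragment/vehicle ratios by unpaired t-test, come from global-median-normalised Spectronaut label-free quantities. Proteins with ≥2 unique peptides were used.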

USP36 = target: T1, USP36 (UniProt Q9P275)
T1 sequence (whole entry): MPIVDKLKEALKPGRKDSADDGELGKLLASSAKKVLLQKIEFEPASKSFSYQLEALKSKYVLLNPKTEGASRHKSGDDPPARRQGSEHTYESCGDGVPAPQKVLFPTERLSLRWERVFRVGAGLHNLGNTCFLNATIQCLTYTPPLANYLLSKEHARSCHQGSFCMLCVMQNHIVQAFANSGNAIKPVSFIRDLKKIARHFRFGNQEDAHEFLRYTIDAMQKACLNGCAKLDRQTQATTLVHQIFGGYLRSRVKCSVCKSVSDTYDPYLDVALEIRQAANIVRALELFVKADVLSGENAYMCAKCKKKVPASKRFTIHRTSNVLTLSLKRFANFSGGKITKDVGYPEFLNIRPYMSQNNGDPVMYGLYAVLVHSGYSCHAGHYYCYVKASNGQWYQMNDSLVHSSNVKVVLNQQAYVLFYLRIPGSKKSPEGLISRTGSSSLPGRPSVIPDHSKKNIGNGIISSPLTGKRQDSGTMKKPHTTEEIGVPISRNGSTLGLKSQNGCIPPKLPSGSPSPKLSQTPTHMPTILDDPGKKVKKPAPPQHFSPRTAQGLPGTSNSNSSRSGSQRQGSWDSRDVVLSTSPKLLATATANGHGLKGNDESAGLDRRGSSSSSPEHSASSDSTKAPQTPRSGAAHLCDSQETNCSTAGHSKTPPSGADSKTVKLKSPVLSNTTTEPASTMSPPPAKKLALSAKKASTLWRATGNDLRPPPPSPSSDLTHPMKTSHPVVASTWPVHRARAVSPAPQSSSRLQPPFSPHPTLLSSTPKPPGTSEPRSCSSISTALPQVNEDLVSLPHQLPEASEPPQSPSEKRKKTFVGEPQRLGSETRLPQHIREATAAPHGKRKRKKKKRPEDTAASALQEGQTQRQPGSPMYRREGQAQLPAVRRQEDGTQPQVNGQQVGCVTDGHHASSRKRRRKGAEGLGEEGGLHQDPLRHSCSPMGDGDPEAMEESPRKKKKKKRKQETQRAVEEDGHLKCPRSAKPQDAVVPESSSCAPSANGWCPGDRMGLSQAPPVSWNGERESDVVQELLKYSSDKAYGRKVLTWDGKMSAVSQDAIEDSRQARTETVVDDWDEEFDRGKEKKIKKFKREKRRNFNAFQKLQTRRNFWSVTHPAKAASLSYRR
Method in brief: as §1

USP38 = target: T2, USP38 (UniProt Q8NB14)
T2 sequence (whole entry): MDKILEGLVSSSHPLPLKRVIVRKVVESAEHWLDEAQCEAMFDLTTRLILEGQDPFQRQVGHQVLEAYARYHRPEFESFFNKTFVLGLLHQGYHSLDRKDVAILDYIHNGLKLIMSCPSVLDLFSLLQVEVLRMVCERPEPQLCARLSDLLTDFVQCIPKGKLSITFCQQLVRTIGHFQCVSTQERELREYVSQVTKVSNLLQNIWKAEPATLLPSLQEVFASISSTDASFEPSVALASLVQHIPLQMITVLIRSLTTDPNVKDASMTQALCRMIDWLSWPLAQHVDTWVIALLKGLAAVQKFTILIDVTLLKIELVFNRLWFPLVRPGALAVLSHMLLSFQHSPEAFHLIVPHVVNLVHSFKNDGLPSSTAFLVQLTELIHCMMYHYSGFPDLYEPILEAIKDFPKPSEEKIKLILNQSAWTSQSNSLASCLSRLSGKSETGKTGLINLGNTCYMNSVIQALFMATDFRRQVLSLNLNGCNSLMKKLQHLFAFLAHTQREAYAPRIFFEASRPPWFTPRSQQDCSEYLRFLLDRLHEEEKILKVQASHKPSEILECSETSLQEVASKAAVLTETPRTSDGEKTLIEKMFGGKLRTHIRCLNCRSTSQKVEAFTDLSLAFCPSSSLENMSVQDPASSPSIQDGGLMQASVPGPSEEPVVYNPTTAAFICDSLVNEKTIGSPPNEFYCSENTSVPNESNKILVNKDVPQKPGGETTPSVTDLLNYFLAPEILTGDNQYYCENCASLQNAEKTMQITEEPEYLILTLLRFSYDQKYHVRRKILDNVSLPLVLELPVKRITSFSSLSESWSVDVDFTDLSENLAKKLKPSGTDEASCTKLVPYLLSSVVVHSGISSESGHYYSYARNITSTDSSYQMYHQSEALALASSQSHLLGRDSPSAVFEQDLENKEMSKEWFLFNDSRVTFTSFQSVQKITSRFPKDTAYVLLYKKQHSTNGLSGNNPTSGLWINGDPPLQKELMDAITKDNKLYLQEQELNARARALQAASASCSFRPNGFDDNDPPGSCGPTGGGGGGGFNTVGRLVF
Method in brief: as §1

USP39 = target: T3, USP39 (UniProt Q53GS9)
T3 sequence (whole entry): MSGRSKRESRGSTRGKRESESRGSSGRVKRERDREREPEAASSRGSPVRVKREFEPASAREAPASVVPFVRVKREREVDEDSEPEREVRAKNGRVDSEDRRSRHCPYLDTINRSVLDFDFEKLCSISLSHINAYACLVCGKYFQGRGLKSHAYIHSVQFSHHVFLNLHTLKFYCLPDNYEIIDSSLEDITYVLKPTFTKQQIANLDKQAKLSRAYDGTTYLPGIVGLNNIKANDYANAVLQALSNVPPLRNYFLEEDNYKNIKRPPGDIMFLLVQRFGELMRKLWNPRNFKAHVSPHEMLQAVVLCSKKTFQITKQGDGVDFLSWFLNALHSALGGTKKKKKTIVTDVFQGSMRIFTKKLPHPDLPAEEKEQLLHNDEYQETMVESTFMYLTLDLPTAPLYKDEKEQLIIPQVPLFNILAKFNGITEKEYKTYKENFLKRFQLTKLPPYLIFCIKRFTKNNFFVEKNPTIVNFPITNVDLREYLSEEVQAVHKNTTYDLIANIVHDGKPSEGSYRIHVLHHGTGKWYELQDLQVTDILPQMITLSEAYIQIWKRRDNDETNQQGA
Method in brief: as §1

USP4 = target: T4, USP4 (UniProt Q13107)
T4 sequence (whole entry): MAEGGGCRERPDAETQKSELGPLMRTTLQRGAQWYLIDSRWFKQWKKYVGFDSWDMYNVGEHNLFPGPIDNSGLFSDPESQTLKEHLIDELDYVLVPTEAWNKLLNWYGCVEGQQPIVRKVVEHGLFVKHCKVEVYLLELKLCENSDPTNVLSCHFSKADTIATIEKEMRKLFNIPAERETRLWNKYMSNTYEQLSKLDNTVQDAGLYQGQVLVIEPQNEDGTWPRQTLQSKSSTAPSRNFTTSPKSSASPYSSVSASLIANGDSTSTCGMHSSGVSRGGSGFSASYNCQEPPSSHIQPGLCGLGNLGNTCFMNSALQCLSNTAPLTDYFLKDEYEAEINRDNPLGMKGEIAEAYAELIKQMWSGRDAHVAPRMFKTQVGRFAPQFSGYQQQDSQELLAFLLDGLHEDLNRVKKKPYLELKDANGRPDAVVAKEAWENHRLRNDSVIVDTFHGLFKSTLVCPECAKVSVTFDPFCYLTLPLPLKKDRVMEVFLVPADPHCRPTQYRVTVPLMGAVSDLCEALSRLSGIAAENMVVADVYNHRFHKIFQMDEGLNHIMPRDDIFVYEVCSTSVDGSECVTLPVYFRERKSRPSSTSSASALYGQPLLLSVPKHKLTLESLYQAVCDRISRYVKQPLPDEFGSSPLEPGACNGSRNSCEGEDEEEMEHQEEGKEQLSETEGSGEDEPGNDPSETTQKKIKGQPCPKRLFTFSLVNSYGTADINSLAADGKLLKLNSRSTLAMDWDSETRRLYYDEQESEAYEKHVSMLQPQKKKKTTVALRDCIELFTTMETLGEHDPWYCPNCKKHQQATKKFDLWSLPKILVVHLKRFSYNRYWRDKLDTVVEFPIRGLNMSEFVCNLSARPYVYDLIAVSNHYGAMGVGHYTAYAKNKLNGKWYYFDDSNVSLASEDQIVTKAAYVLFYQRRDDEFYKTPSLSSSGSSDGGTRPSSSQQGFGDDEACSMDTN
Method in brief: as §1

Measured: log2 ratio of Biotin-Ahx-Ub-VS probe labelling

O=C(CCl)N1c2ccccc2NC(=O)C12CCCC2
inactive: USP34 -0.193 | USP36 0.111 | USP38 0.18 | USP39 0.678 | USP4 -0.0657
